# Compound activity (PubChem BioAssay)
# An excerpt weighted towards active compounds, which were near 2.3% of everything screened.
# M1 ag = human M1 muscarinic receptor agonists, primary screen, Fluo-8 calcium fluorescence, CHO-K1 cells, HTS; Muscarinic acetylcholine receptor M1 (Homo sapiens), P11229; CHO-K1 hM1, agonist mode; 0% DMSO, 100% acetylcholine EC100; activation, % at 3 µM; 360,000 tested, 0.33% active;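 active = activation above the run's mean compound activation plus 3 SD, cut at about 16% in these data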;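 also: peak over basal fluorescence ratio within a 140 s kinetic read after compound addition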
# Target sequence (P11229 whole entry, looked up): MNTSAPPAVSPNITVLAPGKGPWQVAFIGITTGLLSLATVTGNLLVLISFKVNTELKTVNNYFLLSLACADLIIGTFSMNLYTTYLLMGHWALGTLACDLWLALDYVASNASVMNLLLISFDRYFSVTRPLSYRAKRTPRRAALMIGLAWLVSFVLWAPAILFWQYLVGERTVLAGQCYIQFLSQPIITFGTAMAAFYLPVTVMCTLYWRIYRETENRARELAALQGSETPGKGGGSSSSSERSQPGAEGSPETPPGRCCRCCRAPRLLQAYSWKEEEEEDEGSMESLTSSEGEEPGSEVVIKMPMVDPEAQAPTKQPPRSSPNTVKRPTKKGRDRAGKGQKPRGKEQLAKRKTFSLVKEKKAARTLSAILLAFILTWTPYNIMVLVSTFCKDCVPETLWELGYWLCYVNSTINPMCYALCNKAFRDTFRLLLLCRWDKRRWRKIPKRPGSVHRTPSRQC
# CHRM1 PAM = human M1 muscarinic receptor positive allosteric modulators, primary screen, CHO-K1 cells, Fluo-8 calcium fluorescence, 1536-well; Muscarinic acetylcholine receptor M1 (Homo sapiens), P11229; AID 588819, 2011; 360,000 tested, 0.088% active; activation, % at 3 µM; CHO-K1 hM1, ACh EC20; 0% = ACh EC20, 100% = maximal ACh; in the data active = activation above about 19%, passing the limit was not always enough
# CHRM1 antagonist = human M1 muscarinic receptor antagonists, primary screen, CHO-K1 cells, Fluo-8 calcium fluorescence, 1536-well; Muscarinic acetylcholine receptor M1 (Homo sapiens), P11229; CHO-K1 hM1, ACh EC80 antagonist; inhibition, % at 3 µM; 360,000 tested, 1.3% active; AID 588852, 2011;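 active = percent inhibition above its own plate's cutoff, namely the mean of that plate's compound wells plus 3 SD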;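 also: peak over basal fluorescence ratio during 140 s after agonist addition; 0% = ACh EC80 plus DMSO and 100% = DMSO alone without agonist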
# M1 ag parental = counter-screen for M1 agonists: effect in parental CHO-K1 cells; Fluo-8 calcium fluorescence; scaled to maximal ATP response, vehicle zero; activation, % at 3 µM; 360,000 tested, 0.48% active; AID 602248, 2012; in the data active = activation above about 15%;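 also: untransfected CHO-K1 host cells lacking M1 receptor as counterscreen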
# CHO-K1 Ca PAM = nonselective calcium activators in parental CHO-K1 cells, primary screen, counter-screen for M1 PAM project, cell-based, Fluo-8 calcium fluorescence, full deck, 1536-well | ATP EC20; 0% at ATP EC20, 100% at ATP max | activation, % at 3 µM | 360,000 tested, 0.02% active;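 active = activation above the run cutoff, the mean activation of all test compounds plus 3 SD, cut at about 40% in these data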;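 also: peak over basal fluorescence ratio in a 140 s read after ATP addition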
# CHO-K1 Ca antag = nonselective inhibitor or artifact in parental CHO-K1 cells. ATP-induced calcium, Fluo-8 fluorescence. 360,000 tested, 0.6% active. inhibition, % at 3 µM;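 active = inhibition above a per-plate cutoff, the plate's mean sample inhibition plus 3 SD, cut at about 24% in these data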;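 also: 0% = DMSO plus EC80 ATP and 100% = DMSO alone without ATP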
# * hit, by the source's call; ! = not confirmed by another sample.
SMILES,M1 ag,CHRM1 PAM,CHRM1 antagonist,M1 ag parental,CHO-K1 Ca PAM,CHO-K1 Ca antag
Fc1ccc2c(c1)Sc1ccc(Cl)cc1CC2N1CCN(CCC2OCCO2)CC1 (configuration not stated),-7,-26,75*,1,15,-11
CC(C(=O)NCC1(c2ccccc2)CCCC1)N1CCCC1 (configuration not stated),-9,-22,97*,1,0,3
CC(=O)NCCNc1nc(NCc2cccs2)nc2ccsc12,-3,-1,-25,5,-2,-6
Cc1cccc(C)c1-n1nnnc1C(c1ccccc1)N1CCN(C/C=C/c2ccccc2)CC1 (configuration not stated),-7,-26,61*,0,7,-7
COc1ccc(-n2c(-c3ccccc3)nc(=S)c3c2CCCC3)cc1,-1,6,-28,4,17,-5
O=C(COc1ccc(Cl)cc1Br)NC(=O)NC1CCCC1,-6,-17,31*,-1,-33,20
OC(CCN1CC2CCC(CC2)C1)(Cc1ccccc1)c1ccco1 (configuration not stated),-6,-28,86*,0,3,-6
O=C1c2ccc(Oc3ccc([N+](=O)[O-])cc3)cc2C(=O)N1CCO,-3,11,-9,17*,14,-8
Fc1ccc(CNc2ncnc3cc(Cl)ccc23)cc1,-1,-13,9,16*,3,2
c1ccc(-c2nnc(N3CCN(c4ccccn4)CC3)c3ccccc23)cc1,-3,-18,48*,2,-7,21
CCc1sc(C(=O)Nc2ncccc2O)cc1C,5,25*,-28,0,8,1
CN(C)C(CNc1ncnc2sc3c(c12)CCCCC3)c1ccco1 (configuration not stated),-7,-15,17,0,12,-6
CC(=O)Nc1cccc(C(=O)/C=C/c2ccc(N(C)C)cc2)c1,113*,-28,55*,87*,-13,44*
Cc1ccc2c(c1)C(=O)N1[C@H]3c4cc(Cl)ccc4OC[C@@H]3[C@H](c3ccccc3)[C@]1(C)C(=O)N2,-2,-4,-3,0,-4,-8
O=C1NC(c2cccc(OCc3ccccc3)c2)Nc2ccccc21 (configuration not stated),-1,-6,-2,0,-20,0
CCOC(=O)C1CCCN(C(=O)CCn2nnnc2CN2CCOCC2)C1 (configuration not stated),32*,-13,17,0,23,1
CCOc1ccc(CCNC(=O)c2ccc(OCc3c(C)noc3C)cc2)cc1OCC,0,4,-1,8,-12,14
COc1ccc(C(=O)N2CCc3cc(OC)c(OC)cc3C2c2ccc(OC)c(OC)c2)cc1 (configuration not stated),1,14,-6,0,-8,24*
C[C@]12c3[nH]c4ccccc4c3CCN1C(=O)C(CC(=O)NCCCn1ccnc1)C[C@@H]2C(=O)N1CCCCC1 (some centres not stated),-5,22,-10,0,-11,4
COc1ccccc1C(=O)NC(=O)COC(=O)c1cccc(C)c1O,-4,2,1,15*,-11,14
NCCCCCc1nnc(SCc2cccc(Cl)c2)o1,-6,-25,30*,0,12,-1
O=c1c(Cl)c(Cl)cnn1Cc1nnc(-c2ccc(Cl)cc2)o1,-9,0,5,-1,-7,-10
COc1cc(NC(=O)c2cc([N+](=O)[O-])ccc2NC(=O)CN2CCN(c3ccccn3)CC2)cc(OC)c1,-4,-11,34*,2,-2,-4
O=C(COc1ccc(Cl)cc1Cl)Nc1ccc(CN2CCOCC2)cc1,-8,-10,4,11,8,-5
CN(C)CCCN1c2ccc(O)cc2Sc2ccc(Cl)cc21,-4,-31,100*,4,1,-2
SMILES,M1 ag,CHRM1 PAM,CHRM1 antagonist,M1 ag parental,CHO-K1 Ca PAM,CHO-K1 Ca antag
CCCCN1C(=O)Cc2c1nc(N)c1c(N)nc(N(CCC)CCC)c(C#N)c21,-2,0,13,0,-9,25*
O=C(Nc1ccc(Cl)cc1)C1Cc2c(-c3cccc(F)c3)ccnc2O1 (configuration not stated),-3,3,-4,0,14,-5
COc1cccc(C2c3[nH]c4ccccc4c3CCN2Cc2cnc(C)s2)c1OC (configuration not stated),-16,-34,35*,0,19,-9
CCC(O)c1cnc(OCc2ccccc2)nc1OCc1ccccc1 (configuration not stated),-7,-3,-4,0,18,-10
Cc1c(C(=O)NCC(c2ccco2)N2CCCC2)sc2ccccc12 (configuration not stated),-6,4,-11,1,23,-10
Cn1c(=O)[nH]c(=O)c2c1nc(N1CCc3ccccc3C1)n2CCSc1nc2ccccc2s1,-2,16,-16,0,24,-14
CC(=O)c1cccc(NC(=O)NCCc2c[nH]c3ccccc23)c1,-1,-5,2,4,-6,-7
NCCCC[C@H]1CN=C(N)N1CCC12CC3CC(CC(C3)C1)C2,-14,-39,59*,0,-9,-10
O=C(CCC1CCCN(C(=O)c2ccoc2)C1)NCc1ccc(F)c(F)c1 (configuration not stated),-4,5,0,1,24,-13
Cc1ccc(-c2nnn(CC(=O)N3CCN(c4ccccc4)CC3)n2)o1,4,30*,-21,1,8,-18
CC(CCc1ccccc1)NC(=O)c1ccccc1Cl (configuration not stated),-1,8,-11,1,17,-8
COc1cccc(C2SCC(=O)N2c2ccc(Br)cc2)c1OC (configuration not stated),-11,-27,74*,0,13,-9
CCCC1NC(=O)c2cccnc2-n2c1nc1ccc(OC)cc1c2=O (configuration not stated),-2,4,-12,0,13,-1
CN(Cc1cccc2cnccc12)C(=O)c1cc(COc2ccc(F)cc2F)on1,-2,-8,15,11,-22,10
COc1ccc(C(CNC(=O)c2cccc(NS(=O)(=O)c3ccccc3)c2)N(C)C)cc1 (configuration not stated),-6,-20,48*,0,8,-3
CN(C)CCNc1nc(-c2ccccc2CO)c2sccc2n1,-10,-29,74*,0,-1,3
CC1(C(=O)NS(=O)(=O)c2cccc(C#N)c2)CCN1C(=O)CCC1CCCC1 (configuration not stated),-1,11,-13,1,18,-16
CN(Cc1ccccc1)C(=O)c1csc([C@@H]2C[C@H](O)[C@@H](CO)O2)n1,-4,7,-9,0,-9,9
CC(C)CNC(=S)N1CCC(c2nc(-c3ccc(F)cc3)no2)CC1,-4,-15,33*,12,-10,15
Cc1cc2nc3n(c2cc1C)CCCN3,-11,-23,34*,0,-13,9
